Reference: PubChem BioAssay AID1159580 (chemical genetic matrix, 2015)
The campaign covered roughly 5,500 compounds. About 2,000 (36%) were called active. Another 18% or so got no clear call; they are omitted. Cut-off read from the data, not from the text of the source: active = normalized growth mostly below about 0.91 (no sharp cut-off); inconclusive = no clear call, values can overlap the other calls; inactive = mostly above about 0.92. The list shows a part of the results.

Assay: chemical genetic growth profiling, strain panel (AID 1159580);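 note: tested at 20 µM; growth read once vehicle control cultures reached saturation at 30 °C; 1 = growth at the plate median or of vehicle wells; lower values mean less growth of the strain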
Conditions: S. cerevisiae deletion strains, growth OD

Measured: normalized growth

O=c1c(O)c(-c2ccccc2)oc2ccccc12
active: locus YJL187C, strain SWE1, hits give low values 0.758 | locus YJR066W, strain TOR1, hits give low values 0.766 | locus YKL160W, strain elf1, hits give low values 0.678 | locus YKR026C, strain gcn3, hits give low values 0.777 | locus YKR091W, strain srl3, hits give low values 0.82 | locus YLL001W, strain dnm1, hits give low values 0.512 | locus YLL026W, hits give low values 0.354 | locus YLL041C, strain sdh2, hits give low values 0.872 | locus YLR027C, strain aat2, hits give low values 0.681 | locus YLR113W, strain HOG1, hits give low values 0.851 | locus YLR221C, strain rsa3, hits give low values 0.612 | locus YLR258W, strain gsy2, hits give low values 0.655 | locus YLR262C, strain YPT6 (second series), hits give low values 0.228 | locus YLR320W, strain mms22, hits give low values 0.503 | locus YLR342W, strain FKS1, hits give low values 0.513 | locus YLR357W, strain rsc2, hits give low values 0.584 | locus YLR370C, strain arc18, hits give low values 0.364 | locus YLR384C, strain iki3, hits give low values 0.877 | locus YML120C, strain ndi1, hits give low values 0.844 | locus YMR058W, strain fet3, hits give low values 0.0896 | locus YMR129W, hits give low values 0.872 | locus YMR205C, strain PFK2, hits give low values 0.506 | locus YMR231W, strain pep5, hits give low values 0.128 | locus YNL071W, strain lat1, hits give low values 0.301 | locus YNL183C, strain NPR1, hits give low values 0.8 | locus YNL209W, strain ssb2, hits give low values 0.159 | locus YNL248C, strain rpa49, hits give low values 0.567 | locus YNL322C, strain KRE1 (second series), hits give low values 0.851 | locus YNR049C, strain mso1, hits give low values 0.616 | locus YOR001W, strain rrp6, hits give low values 0.805 | locus YOR070C, strain gyp1, hits give low values 0.561 | locus YOR080W, strain dia2, hits give low values 0.689 | locus YOR083W, strain WHI5, hits give low values 0.565 | locus YOR106W, strain vam3, hits give low values 0.163 | locus YOR231W, strain MKK1, hits give low values 0.834 | locus YOR265W, strain rbl2, hits give low values 0.467 | locus YOR270C, strain vph1, hits give low values 0.16 | locus YOR290C, strain snf2, hits give low values 0.589 | locus YPL051W, strain arl3, hits give low values 0.262 | locus YPL078C, strain atp4, hits give low values 0.553 | locus YPL106C, strain sse1, hits give low values 0.676 | locus YPL240C, strain hsp82, hits give low values 0.762
inactive: locus YJR043C, strain POL32, hits give low values 0.981 | locus YJR075W, strain HOC1, hits give low values 0.982 | locus YKL009W, strain mrt4, hits give low values 0.988 | locus YKL068W, hits give low values 0.988 | locus YKL085W, strain MDH1 (second series), hits give low values 0.994 | locus YKL085W, strain MDH1, hits give low values 0.994 | locus YKR001C, strain vps1, hits give low values 1.02 | locus YLR039C, strain RIC1, hits give low values 1.01 | locus YLR058C, strain SHM2, hits give low values 0.977 | locus YLR102C, strain apc9, hits give low values 0.997 | locus YLR262C, strain YPT6, hits give low values 1 | locus YLR268W, strain sec22, hits give low values 1.03 | locus YLR330W, strain CHS5, hits give low values 0.997 | locus YLR342W, strain FKS1 (second series), hits give low values 1.01 | locus YLR371W, strain rom2, hits give low values 0.974 | locus YLR418C, strain cdc73, hits give low values 0.97 | locus YML016C, strain PPZ1, hits give low values 1 | locus YML032C, strain rad52, hits give low values 0.956 | locus YML124C, strain tub3, hits give low values 0.988 | locus YMR078C, strain ctf18, hits give low values 0.996 | locus YMR125W, strain sto1, hits give low values 0.933 | locus YMR223W, strain ubp8, hits give low values 0.965 | locus YMR307W, strain GAS1, hits give low values 0.963 | locus YNL067W, strain RPL9B, hits give low values 0.994 | locus YNL128W, strain TEP1, hits give low values 0.966 | locus YNL233W, strain BNI4, hits give low values 1.02 | locus YNL250W, strain rad50, hits give low values 0.975 | locus YNL271C, strain bni1, hits give low values 0.993 | locus YNL298W, strain CLA4, hits give low values 0.996 | locus YNL307C, strain MCK1, hits give low values 0.995 | locus YNR052C, strain pop2, hits give low values 0.959 | locus YOL006C, strain TOP1, hits give low values 1.06 | locus YOL012C, strain htz1 0.87 | locus YOL147C, strain pex11, hits give low values 0.996 | locus YOR061W, strain CKA2, hits give low values 0.966 | locus YOR069W, strain VPS5, hits give low values 0.999 | locus YOR136W, strain idh2, hits give low values 0.991 | locus YOR144C, strain elg1, hits give low values 0.982 | locus YOR184W, strain ser1, hits give low values 0.988 | locus YOR316C, strain cot1, hits give low values 0.986 | locus YPL256C, strain CLN2, hits give low values 0.886 | locus YPR119W, strain clb2, hits give low values 0.992 | locus YPR141C, strain kar3, hits give low values 0.993 | locus YPR163C, strain tif3, hits give low values 0.984 | locus YPR167C, strain met16, hits give low values 0.978 | strain wtn01, hits give low values 1.05
